# Experimental data as given in the supplement of paper PMC4466140.
# Legend:
# Test in all cases: SPOT peptide array binding signal intensity (averaged, normalized) (arbitrary units (background-subtracted, floor 0; scale differs between SH3 domains)); higher = stronger binding of the SH3 domain to the peptide
# AgAbp1 = target: AgAbp1
# Outline: (§1)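 Detection of bound protein relied on anti-GST antibody, an HRP anti-mouse secondary and luminol, with imaging and quantification in Genespotter. The bound protein was GST-fused SH3 domains from four yeast species, incubated at 10 μg/ml overnight at 4°C in TBS-based blocking buffer on cellulose membranes carrying synthetic 15-mer peptides with cysteines replaced by serines. Binding signal is normalized, background-subtracted spot intensity averaged over replicates, in arbitrary units that differ between domains.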
# AgBbc1 = target: AgBbc1
# Outline: as §1
# AgBem1-D1 = target: AgBem1-D1
# Outline: as §1
# AgBzz1-D1 = target: AgBzz1-D1
# Outline: as §1
# AgBzz1-D2 = target: AgBzz1-D2
# Outline: as §1
# AgCyk3 = target: AgCyk3
# Outline: as §1
# AgFus1 = target: AgFus1
# Outline: as §1
# AgHof1 = target: AgHof1
# Outline: as §1
# AgHse1 = target: AgHse1
# Outline: as §1
# AgLsb1 = target: AgLsb1
# Outline: as §1
# AgLsb4 = target: AgLsb4
# Outline: as §1
# AgMyo5 = target: AgMyo5
# Outline: as §1
# AgNbp2 = target: AgNbp2
# Outline: as §1
# AgRvs167 = target: AgRvs167
# Outline: as §1
# AgSho1 = target: AgSho1
# Outline: as §1
# AgSla1-D1-D2 = target: AgSla1-D1-D2
# Outline: as §1
# AgSla1-D3 = target: AgSla1-D3
# Outline: as §1
# CaAbp1-D1 = target: CaAbp1-D1
# Outline: as §1
# CaAbp1-D2 = target: CaAbp1-D2
# Outline: as §1
# CaBbc1 = target: CaBbc1
# Outline: as §1
# CaBem1-D1 = target: CaBem1-D1
# Outline: as §1
# CaBzz1-D1 = target: CaBzz1-D1
# Outline: as §1
# CaBzz1-D2 = target: CaBzz1-D2
# Outline: as §1
# CaCyk3 = target: CaCyk3
# Outline: as §1
# CaFus1 = target: CaFus1
# Outline: as §1
# CaHof1 = target: CaHof1
# Outline: as §1
# CaHse1 = target: CaHse1
# Outline: as §1
# CaLsb1 = target: CaLsb1
# Outline: as §1
# CaLsb4 = target: CaLsb4
# Outline: as §1
# CaMyo5 = target: CaMyo5
# Outline: as §1
# CaNbp2 = target: CaNbp2
# Outline: as §1
# CaRvs167 = target: CaRvs167
# Outline: as §1
# CaRvs167-3 = target: CaRvs167-3
# Outline: as §1
# CaSho1 = target: CaSho1
# Outline: as §1
# CaSla1-D1-D2 = target: CaSla1-D1-D2
# Outline: as §1
# CaSla1-D3 = target: CaSla1-D3
# Outline: as §1
# ScAbp1 = target: ScAbp1
# Outline: as §1
# ScBbc1 = target: ScBbc1
# Outline: as §1
# ScBem1-D1 = target: ScBem1-D1
# Outline: as §1
# ScBzz1-D1 = target: ScBzz1-D1
# Outline: as §1
# ScBzz1-D2 = target: ScBzz1-D2
# Outline: as §1
# ScCyk3 = target: ScCyk3
# Outline: as §1
# ScFus1 = target: ScFus1
# Outline: as §1
# ScHof1 = target: ScHof1
# Outline: as §1
# ScHse1 = target: ScHse1
# Outline: as §1
# ScLsb1 = target: ScLsb1
# Outline: as §1
# ScLsb2 = target: ScLsb2
# Outline: as §1
# ScLsb3 = target: ScLsb3
# Outline: as §1
# ScLsb4 = target: ScLsb4
# Outline: as §1
# ScMyo3 = target: ScMyo3
# Outline: as §1
# ScMyo5 = target: ScMyo5
# Outline: as §1
# ScNbp2 = target: ScNbp2
# Outline: as §1
# ScPex13 = target: ScPex13
# Outline: as §1
# ScRvs167 = target: ScRvs167
# Outline: as §1
# ScSho1 = target: ScSho1
# Outline: as §1
# ScSla1-D1-D2 = target: ScSla1-D1-D2
# Outline: as §1
# ScSla1-D3 = target: ScSla1-D3
# Outline: as §1
# SpAbp1-D1 = target: SpAbp1-D1
# Outline: as §1
# SpBbc1 = target: SpBbc1
# Outline: as §1
# SpBzz1-D1 = target: SpBzz1-D1
# Outline: as §1
binder,measurement,setting,value
PSRRAPLQLPQLVNK,SPOT peptide array binding signal intensity,AgAbp1,15
same,SPOT peptide array binding signal intensity,AgBbc1,8.5
same,SPOT peptide array binding signal intensity,AgBem1-D1,26
same,SPOT peptide array binding signal intensity,AgBzz1-D1,13
same,SPOT peptide array binding signal intensity,AgBzz1-D2,35
same,SPOT peptide array binding signal intensity,AgCyk3,≤ 0
same,SPOT peptide array binding signal intensity,AgFus1,≤ 0
same,SPOT peptide array binding signal intensity,AgHof1,36.5
same,SPOT peptide array binding signal intensity,AgHse1,≤ 0
same,SPOT peptide array binding signal intensity,AgLsb1,214
same,SPOT peptide array binding signal intensity,AgLsb4,≤ 0
same,SPOT peptide array binding signal intensity,AgMyo5,≤ 0
same,SPOT peptide array binding signal intensity,AgNbp2,3
same,SPOT peptide array binding signal intensity,AgRvs167,≤ 0
same,SPOT peptide array binding signal intensity,AgSho1,≤ 0
same,SPOT peptide array binding signal intensity,AgSla1-D1-D2,6
same,SPOT peptide array binding signal intensity,AgSla1-D3,1.5
same,SPOT peptide array binding signal intensity,CaAbp1-D1,89.5
same,SPOT peptide array binding signal intensity,CaAbp1-D2,52
same,SPOT peptide array binding signal intensity,CaBbc1,279
same,SPOT peptide array binding signal intensity,CaBem1-D1,11.5
same,SPOT peptide array binding signal intensity,CaBzz1-D1,130
same,SPOT peptide array binding signal intensity,CaBzz1-D2,41.8
same,SPOT peptide array binding signal intensity,CaCyk3,3
same,SPOT peptide array binding signal intensity,CaFus1,23.5
same,SPOT peptide array binding signal intensity,CaHof1,≤ 0
same,SPOT peptide array binding signal intensity,CaHse1,≤ 0
same,SPOT peptide array binding signal intensity,CaLsb1,≤ 0
same,SPOT peptide array binding signal intensity,CaLsb4,17
same,SPOT peptide array binding signal intensity,CaMyo5,≤ 0
same,SPOT peptide array binding signal intensity,CaNbp2,324
same,SPOT peptide array binding signal intensity,CaRvs167,6
same,SPOT peptide array binding signal intensity,CaRvs167-3,≤ 0
same,SPOT peptide array binding signal intensity,CaSho1,6
same,SPOT peptide array binding signal intensity,CaSla1-D1-D2,21
same,SPOT peptide array binding signal intensity,CaSla1-D3,≤ 0
same,SPOT peptide array binding signal intensity,ScAbp1,13
same,SPOT peptide array binding signal intensity,ScBbc1,11.5
same,SPOT peptide array binding signal intensity,ScBem1-D1,11
same,SPOT peptide array binding signal intensity,ScBzz1-D1,12
same,SPOT peptide array binding signal intensity,ScBzz1-D2,10
same,SPOT peptide array binding signal intensity,ScCyk3,≤ 0
same,SPOT peptide array binding signal intensity,ScFus1,≤ 0
same,SPOT peptide array binding signal intensity,ScHof1,0.5
same,SPOT peptide array binding signal intensity,ScHse1,35.5
same,SPOT peptide array binding signal intensity,ScLsb1,123
same,SPOT peptide array binding signal intensity,ScLsb2,5
same,SPOT peptide array binding signal intensity,ScLsb3,86
same,SPOT peptide array binding signal intensity,ScLsb4,≤ 0
same,SPOT peptide array binding signal intensity,ScMyo3,≤ 0
same,SPOT peptide array binding signal intensity,ScMyo5,1.5
same,SPOT peptide array binding signal intensity,ScNbp2,17
same,SPOT peptide array binding signal intensity,ScPex13,≤ 0
same,SPOT peptide array binding signal intensity,ScRvs167,5.67
same,SPOT peptide array binding signal intensity,ScSho1,35
same,SPOT peptide array binding signal intensity,ScSla1-D1-D2,394
same,SPOT peptide array binding signal intensity,ScSla1-D3,32
same,SPOT peptide array binding signal intensity,SpAbp1-D1,59
same,SPOT peptide array binding signal intensity,SpBbc1,≤ 0
same,SPOT peptide array binding signal intensity,SpBzz1-D1,134
